# Data reported in PubChem BioAssay AID485313 (National Center for Advancing Translational Sciences (NCATS), 2010).
# The campaign covered roughly 320,000 compounds. About 7,600 (2.4%) were called active. Not shown: some 3% with an inconclusive outcome. The sample holds actives, similar compounds and a random draw of the others, so the mix is not that of the screen. Values without a mark were called inactive. Calls follow the shape of the dose curve; as a rule, active = well fitted activation curve with a large enough effect; inconclusive = small, poorly fitted or top-dose-only effect; inactive = no such curve, though single readings can be large or run the other way.
# Assay: qHTS Assay for NPC1 Promoter Activators; also: nearly all actives have a fitted effect of over 60% in size;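 as to activation: reporter is driven by a mutant NPC1 promoter; % of control where 0% means no effect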
# Settings: Huh7 NPC1 promoter luciferase reporter, 24 h; series mostly up to 9.22 µM; activation: at the top concentration
# In short: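 Quantitative HTS used a cell-based reporter: Huh7 cells stably bearing the NPC1 promoter upstream of luciferase were treated with compounds for 24 h, and promoter activation was read as luminescence.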
# Potency is read from the fitted curve at half-maximal effect.
SMILES,activation [%],Potency
COc1nc(N(C)C)nc(N2CC(=O)N(CCNS(=O)(=O)c3ccc(C)cc3)C2=N)n1,2.87,
CC(C)(C)OC(=O)NCCCCCNC(=O)c1[nH]cnc1C(=O)Nc1nccs1,9.24,
COc1ccccc1Nc1nnc(SC(C)C(=O)NC2CC2)s1 (stereo not given),-1.22,
CCCc1nc2ccccc2c(=O)n1/N=C/c1ccc(O)c(O)c1,-8.72,
Cc1cc(NC(=O)c2ccc(F)cc2)ccc1NC(=O)c1ccco1,8.51,
Cc1ncc(CC(=O)n2cc(C(=O)c3cc(Cl)ccc3O)cn2)s1,1.35,
Cc1cc2c(=O)n(C)c(SCC(=O)c3cc4ccccc4o3)nc2s1,0.344,
O=C(CN1CCN(S(=O)(=O)c2ccc(Cl)s2)CC1)N1CCCCC1,-0.339,
CN(c1ccccc1)S(=O)(=O)c1ccc(C(=O)NCCc2ccccc2)cc1,16.8,
O=C(c1ccncc1)N1CCN(c2ccc3ccccc3n2)CC1,-0.852,
CCNc1nc(-c2cc3ccccc3o2)cs1,,2.82 µM (active)
CC(C)c1cc(C(N)=O)c(NC(=O)c2cccc(COc3ccc(Br)cc3)c2)s1,,2.82 µM (active)
CCOc1ccc(OCC(=O)OC(C)C(=O)NC2CCCCC2C)cc1 (stereo not given),-1.02,
CCOc1ccc(NC(=O)CN(C)C(=O)CCSc2ccc(F)cc2)cc1OCC,2.17,
Cc1ccc(-n2nc3ccc(NC(=O)/C=C/c4ccco4)cc3n2)cc1C,28.9,
CCN(CC(=O)Nc1cc(Cl)ccc1C)C(=O)CSCc1ccccc1,-2.25,
COc1ccc(OC)c(/C=N/NC(=O)c2ccc[n+](CC(=O)c3ccccc3)c2)c1,2.89,
CCCN(CC(=O)Nc1ccccc1C)C(=O)c1ccc2[nH]c3c(c2c1)CC(C)CC3 (stereo not given),-1.21,
O=C(CNC(=O)c1ccccc1Br)NCCSc1ccc(Br)cc1,-2.8,
COc1ccc2nc(NC(=O)c3ccc(Br)s3)sc2c1,,3.98 µM (active)
Cc1ccc(NC(=O)COC(=O)CN2CCCCCC2=O)c(C)c1,-4.74,
Cc1cccc(C(=O)c2cccc(C)c2)c1,-0.639,
Cc1c2cnn(CC(=O)NCCCN3CC(C)CC(C)C3)c(=O)c2c(C)n1Cc1ccc(Cl)cc1 (stereo not given),-0.386,
O=C(Nc1nnc(C2CC2)s1)c1cc(Cl)sc1Cl,24.6,
CCN(CC(=O)Nc1ccc(OC)cc1)C(=O)c1ccc(=O)n(Cc2ccccc2)n1,-0.115,
CCN(CC(=O)Nc1c(F)cccc1F)C(=O)c1cnc(C)cn1,-3,
CCOC(=O)[C@H]1[C@H]2COc3ccc(C)cc3[C@@H]2N2C(=O)CN(Cc3ccc(F)cc3)C(=O)[C@@]12C,-1.2,
CCOC(=O)c1sc(NC(=O)COc2ncnc3ccccc23)c(C(=O)OCC)c1C,0.322,

SMILES,activation [%],Potency
c1csc(-c2nc(-c3ccncc3)no2)c1,,3.16 µM (active)
COc1cccc(C(=O)NCCSc2ccc(Br)cc2)c1,-7.75,
Cc1c(C=O)n(C)n(-c2ccccc2)c1=O,-2.37,
COc1ccc(CNC(=O)c2ccc3oc(C(C)C)nc3c2)cc1,,3.55 µM (active)
CCN(CC(=O)NCc1ccc(Cl)cc1)C(=O)c1c(C)noc1C,-2.27,
CC(=O)c1ccccc1NC(=O)C1CC(=O)N(c2ccc3c(c2)OCCO3)C1 (stereo not given),-3.76,
O=C(NCc1cccs1)c1ccc2c(c1)ncn2C1CCCC1,,3.55 µM (active)
CCC(C)N(C(=O)CSc1nnnn1-c1ccccc1OC)C1CCS(=O)(=O)C1 (stereo not given),4.75,
Nc1ccc(-c2sc(N)nc2-c2ccccc2)cc1,1.72,
CCOC(=O)C1CCN(C(=O)c2cccc(S(=O)(=O)N(CC)c3ccccc3)c2)CC1,-2.25,
CCC(C)N(C(=O)CSc1ncnc2c1cnn2-c1ccccc1)C1CCS(=O)(=O)C1 (stereo not given),-1.19,
O=C(Nc1ccc2c(c1)OCO2)c1ccc(N2C(=O)c3ccccc3C2=O)cc1,3.6,
Cc1c(NC(=O)CSc2nnc(-c3cccnc3)n2N)c(=O)n(-c2ccccc2)n1C,-4.26,
Cc1cccc(C)c1-n1c(C)cc(/C=C2\C(=O)NN(c3ccccc3)C2=O)c1C,14.8,
NC(=O)CSc1nnc(NC(=O)c2ccc3ccccc3c2)s1,,3.16 µM (active)
O=C(Nn1cnc2ccccc2c1=O)c1ccccc1,1.3,
c1cnc(N2CCN(c3ccc4ccccc4n3)CC2)nc1,,1.41 µM (active)
Brc1ccc(CN2CC[C@H]3C=CCc4cccc(c43)C2)cc1,-2.1,
CCN(CC(=O)NCCc1ccccc1)S(=O)(=O)c1ccc(C)cc1,-1.6,
CCN(CC)CCCNC(=O)COc1ccc2oc3c(c2c1)CCCC3,-11.7,
CC(C)(C)C(=O)Nc1ccc(-c2cn3cccnc3n2)cc1,,3.16 µM (active)
CCOc1ccc(-c2nnc(-c3ccco3)o2)cc1,,0.631 µM (active)
CCSc1ccccc1C(=O)Nc1ccc2c(c1)OCO2,7.76,
CCCOC1CCCN(C(=O)c2cc(COc3cncc(Cl)c3)on2)C1 (stereo not given),,3.98 µM (active)
CN(Cc1cccnc1)C(=O)c1cc(COc2ccc3ncccc3c2)on1,-17.8,
Cc1nn2c(=O)cc(COC(=O)c3ccc(NC(=O)C(C)(C)C)cc3)nc2s1,-1.52,
N#CCC(=O)Nc1ccc(C(=O)OCC(=O)Nc2sc3c(c2C#N)CCCC3)cc1,-0.499,
